Test [1] is described as follows: Nuclear factor erythroid 2-related factor 2/antioxidant responsive element (Nrf2/ARE) small molecule agonists: qHTS cell viability counter screen in human keratinocytes (AID 1919968; active = well fitted curve in the direction sought with a large enough effect in the repeat runs; an effect the other way counts as inactive or inconclusive; also: nearly all actives have a fitted effect of over 55% in size). A digest of the protocol: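 KeratinoSens cells (HaCaT keratinocytes stably carrying an ARE-luciferase reporter) were seeded at 1,500 cells/well and rested 5 h at 37 C/5% CO2. They were then exposed to compounds in DMSO for 23 h. Viability was read by CellTiter-Fluor fluorescence after 1 h.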
A general note: In qHTS, concentration-response curves come from the screen itself.

Test [2] in a line: Nuclear factor erythroid 2-related factor 2/antioxidant responsive element (Nrf2/ARE) small molecule agonists: luciferase reporter gene qHTS assay in human keratinocytes (AID 1919969; also: nearly all actives have a fitted effect of over 35% in size; also: potency is read from the fitted curve at half-maximal effect). (In general: A reporter such as luciferase makes a cellular process visible.)
The target of test [3] is Gonadotropin-releasing hormone receptor (Homo sapiens) (UniProt P30968). Briefly: Human gonadotropin-releasing hormone receptor (GnRHR) small molecule agonists, calcium flux assay in GnRHR-HEK293 cells (AID 1920063). Also: nearly all actives have a fitted effect of over 35% in size. In short, it runs like this:
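HEK293 cells stably expressing human GnRHR were plated 18 h at 37 °C, loaded with calcium dye 1 h at 37 °C, then given compound in agonist mode; fluorescence (Ex/Em 480/540) read kinetically for 3 min at 1 s intervals.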
(A change in cytosolic calcium serves as a functional read-out for many receptors and channels.)

The target in test [4] is KiSS-1 receptor (Homo sapiens) (UniProt Q969F8). Briefly: Human kisspeptin (KISS1R) small molecule agonists, calcium flux assay in KISS1R-HEK293 cells (AID 1920064; active = well fitted curve in the direction sought with a large enough effect in the repeat runs; an effect the other way counts as inactive or inconclusive). In short, it runs like this: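 HEK293 cells stably expressing human KISS1R were plated 18 h at 37 °C, loaded with calcium dye for 1 h at 37 °C, then given compound by pin tool. Fluorescence (Ex/Em 480/540) was read kinetically for 3 min.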

A short description of test [5]: G protein-coupled receptor (GPCR) small molecule agonists, calcium flux assay: HEK293 wild type cell line counter screen (AID 1920065). A digest of the protocol: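 Cells were plated and cultured 18 h at 37 C/5% CO2, then loaded with calcium dye for 1 h at 37 C. Compounds in DMSO were pin-transferred in agonist mode, and fluorescence (Ex/Em 480/540) was read kinetically for 3 min at 1 s intervals.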

Test [6] in a line: p53 small molecule agonists, cell-based qHTS assay with human liver microsomes (AID 1963577).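 Also: p53 response element beta-lactamase reporter cells with liver microsomes plus NADPH.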 In short, it runs like this:
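Metabolically competent format: test substances, human liver microsomes and NADPH (both 0.5 mg/mL final) incubated with p53RE-bla cells 16 h at 37 C. Beta-lactamase reporter signal then quantified by fluorescence.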

Test [7] in a line: p53 small molecule agonists, cell-based qHTS assay with rat liver microsomes (AID 1963578). In short, it runs like this:
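Each plate received p53RE-bla cells, then compound, then rat liver microsomes and NADPH (both 0.5 mg/mL final). Plates were held 16 h at 37 C, and beta-lactamase activity was detected with LiveBLAzer over 2 h.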

Test [8] is described as follows: p53 small molecule agonists, cell-based qHTS assay with human liver microsomes: qHTS cell viability counter screen (AID 1963579). Also: nearly all actives have a fitted effect of over 45% in size. A digest of the protocol:
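Tox21 library compounds, delivered from DMSO stocks, were tested on p53RE-bla cells together with 0.5 mg/mL human liver microsomes and 0.5 mg/mL NADPH (final) over 16 h at 37 C; CellTiter-Glo luminescence served as the cytotoxicity measure.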

The nature of test [9]: p53 small molecule agonists, cell-based qHTS assay with rat liver microsomes: qHTS cell viability counter screen (AID 1963580). Also: nearly all actives have a fitted effect of over 45% in size. A digest of the protocol: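 In HCT-116 cells carrying a p53 response element-bla reporter, compounds were metabolically activated in situ by rat liver microsomes with NADPH over 16 h. Cell ATP content then served as the cytotoxicity measure.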
Test [10] in a line: p53 small molecule agonists, cell-based qHTS assay: qHTS cell viability counter screen (AID 1963581). Also: nearly all actives have a fitted effect of over 45% in size. A digest of the protocol: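 p53RE-bla HCT-116 cells were exposed to compounds for 16 h at 37 C; after the beta-lactamase FRET read in the same wells, CellTiter-Glo was added and luminescence (intracellular ATP) read after 30 min at room temperature.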
A short description of test [11]: p53 small molecule agonists, cell-based qHTS assay (AID 1963582; active = well fitted activation curve with a large enough effect in the signal ratio in the repeat runs, not every such curve was filed as active; the % refers to the signal ratio). A digest of the protocol:
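p53RE-bla beta-lactamase reporter cells rested 5 h at 37 C/5% CO2, then received compounds in DMSO by pin transfer and were incubated 16 h at 37 C. LiveBLAzer B/G FRET substrate was loaded for 2 h at room temperature before fluorescence reading.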

Test [12] concerns the target 5-hydroxytryptamine receptor 2A (Homo sapiens) (UniProt P28223). Kind of test: 5-hydroxytryptamine receptor 2A (HTR2A) small molecule antagonists, cell-based qHTS assay (AID 1963586). Also: nearly all actives have a fitted effect of over 45% in size. A digest of the protocol:
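Antagonist-mode intracellular calcium assay: DOI (4 nM) added after 5 min compound pre-incubation at room temperature to dye-loaded HTR2A-CHO cells. Fluorescence followed for 3 min, sampled every second.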

The target is the same in test [13]. Briefly: 5-hydroxytryptamine receptor 2A (HTR2A) small molecule agonists, cell-based qHTS assay (AID 1963587). Also: nearly all actives have a fitted effect of over 30% in size. A digest of the protocol:
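HTR2A-CHO cells, plated 18 h at 37 C/5% CO2, dye-loaded 1 h at 37 C; compounds in DMSO added by pin tool (agonist mode). Intracellular calcium flux read as kinetic fluorescence on FDSS over 2 min at 1 s intervals.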

The target of test [14] is Muscarinic acetylcholine receptor M1 (Homo sapiens) (UniProt P11229). Briefly: Cholinergic receptor muscarinic 1 (CHRM1) small molecule agonists, cell-based qHTS assay (AID 1963589). Also: nearly all actives have a fitted effect of over 35% in size. In short, it runs like this:
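CHO cells stably expressing human CHRM1, seeded 18 h at 37 C/5% CO2, dye-loaded 1 h at 37 C, then given compound in agonist mode; intracellular calcium fluorescence read kinetically at 1 s intervals. Fifteen concentrations, three independent runs.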

Test [15] is described as follows: cAMP Responsive Elements (CRE) small molecule agonists, cell-based qHTS assay (AID 1963590). In short, it runs like this:
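CRE-bla HEK 293T cells in DMEM with 10% dialyzed FBS, NEAA, pyruvate and 25 mM HEPES were plated 18 h at 37 C/5% CO2, then exposed to compounds in DMSO for 3 h before LiveBLAzer B/G FRET substrate addition.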

The nature of test [16]: cAMP Responsive Elements (CRE) small molecule antagonists, cell-based qHTS assay (AID 1963591; active = well fitted inhibition curve with a large enough effect in the signal ratio in the repeat runs, not every such curve was filed as active; the % refers to the signal ratio). In short, it runs like this: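 CRE-bla HEK293T cells were plated 18 h at 37 °C/5% CO2, pinned with compound in DMSO, then stimulated with NKH477 at 0.25 uM final for 3 h. LiveBLAzer B/G FRET substrate was added and plates incubated 2 h at room temperature.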
Test [17] addresses Beta-2 adrenergic receptor (Homo sapiens) (UniProt P07550). Briefly: Adrenergic beta2 receptor (ADRB2) small molecule antagonists, cell-based qHTS assay (AID 1963592). Also: series mostly up to about 92 µM; nearly all actives have a fitted effect of over 50% in size. A digest of the protocol:
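Cells (CHO, stable ADRB2 overexpression) incubated 18-20hr at 37C; compounds added from DMSO; agonist mix (1nM isoproterenol, 100uM IBMX, 25uM Ro-20-1724) added; 0.5hr RT; d2-cAMP and anti-cAMP-cryptate added; 1hr RT; 665/615 nm read.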

For test [18], the target named is D(2) dopamine receptor (Homo sapiens) (UniProt P14416). Briefly: Dopamine D2 receptor (DRD2) small molecule agonists, cell-based qHTS assay (AID 1963594). Also: nearly all actives have a fitted effect of over 35% in size. A digest of the protocol:
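HEK293 cells stably expressing DRD2 were cultured 24 h at 37 C, then given Ro20-1724 (0.1 mM final) and compounds for 10 min at room temperature. NKH477 (200nM) was then added for 30 min. cAMP was read by HTRF.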

The target is the same in test [19]. Briefly: Dopamine D2 receptor (DRD2) small molecule antagonists, cell-based qHTS assay (AID 1963595; active = well fitted inhibition curve with a large enough effect in the signal ratio in the repeat runs, with a control signal flat; the % refers to the signal ratio). In short, it runs like this: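 Cells were plated and grown for 24 h at 37 °C. Ro20-1724 (0.1 mM final) went in first, then compound for 10 min. NKH477 (200 nM) with quinpirole (12 nM) followed for 30 min at RT, then HTRF detection reagents for 1 h.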
For test [20], the target named is Muscarinic acetylcholine receptor M1 (Homo sapiens) (UniProt P11229). Briefly: Cholinergic receptor muscarinic 1 (CHRM1) small molecule antagonists, cell-based qHTS assay (AID 1963588). Also: nearly all actives have a fitted effect of over 40% in size. Also: potency is read from the fitted curve at half-maximal effect. In short, it runs like this: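 CHRM1-CHO calcium-flux assay, antagonist mode. Cells were seeded 18 h, dye-loaded 1 h at 37 C and given compound for 5 min at RT, then acetylcholine was added at 50nM. FDSS fluorescence was read 3 min; 15 concentrations, three runs.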

Records with an inconclusive call do not appear. Some structures have more than one record in an assay (separate samples or runs), and their calls can disagree. Activity calls are given as the source filed them. Unless noted, calls follow the shape of the full dose curve.

Sequence of Beta-2 adrenergic receptor (Homo sapiens) (P07550 whole entry, looked up): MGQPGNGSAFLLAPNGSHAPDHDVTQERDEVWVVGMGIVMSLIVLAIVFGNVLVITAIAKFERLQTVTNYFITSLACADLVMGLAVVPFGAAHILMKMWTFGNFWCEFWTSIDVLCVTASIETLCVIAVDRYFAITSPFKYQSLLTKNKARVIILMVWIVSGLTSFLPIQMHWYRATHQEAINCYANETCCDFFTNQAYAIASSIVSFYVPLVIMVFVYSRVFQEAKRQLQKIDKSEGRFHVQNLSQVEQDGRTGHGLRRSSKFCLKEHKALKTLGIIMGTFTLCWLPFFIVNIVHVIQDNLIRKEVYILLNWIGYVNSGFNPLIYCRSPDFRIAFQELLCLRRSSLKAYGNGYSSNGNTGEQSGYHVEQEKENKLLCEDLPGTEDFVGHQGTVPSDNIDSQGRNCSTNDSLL
Sequence of KiSS-1 receptor (Homo sapiens) (Q969F8 whole entry, looked up): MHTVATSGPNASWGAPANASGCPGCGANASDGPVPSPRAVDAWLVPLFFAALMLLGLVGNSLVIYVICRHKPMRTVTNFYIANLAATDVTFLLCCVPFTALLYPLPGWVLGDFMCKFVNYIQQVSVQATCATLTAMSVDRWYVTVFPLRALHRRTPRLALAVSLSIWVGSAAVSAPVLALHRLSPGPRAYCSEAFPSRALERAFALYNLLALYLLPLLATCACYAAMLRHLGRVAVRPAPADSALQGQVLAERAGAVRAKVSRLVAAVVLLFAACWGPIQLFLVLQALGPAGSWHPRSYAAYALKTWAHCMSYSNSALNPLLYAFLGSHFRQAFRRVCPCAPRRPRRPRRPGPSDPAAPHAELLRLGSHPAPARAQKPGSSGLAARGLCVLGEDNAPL
Sequence of Muscarinic acetylcholine receptor M1 (Homo sapiens) (P11229 whole entry, looked up): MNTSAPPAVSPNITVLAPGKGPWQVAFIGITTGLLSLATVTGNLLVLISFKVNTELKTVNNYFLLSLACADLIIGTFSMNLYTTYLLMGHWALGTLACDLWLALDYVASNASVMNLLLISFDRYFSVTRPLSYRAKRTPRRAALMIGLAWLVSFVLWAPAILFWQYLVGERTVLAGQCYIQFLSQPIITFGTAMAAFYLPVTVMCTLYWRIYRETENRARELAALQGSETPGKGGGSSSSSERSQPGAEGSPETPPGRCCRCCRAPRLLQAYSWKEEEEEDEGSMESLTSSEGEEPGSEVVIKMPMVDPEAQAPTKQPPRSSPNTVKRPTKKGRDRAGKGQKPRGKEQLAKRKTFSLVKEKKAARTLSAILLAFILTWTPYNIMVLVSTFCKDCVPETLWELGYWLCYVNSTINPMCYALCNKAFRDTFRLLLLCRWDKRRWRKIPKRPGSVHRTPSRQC
Sequence of D(2) dopamine receptor (Homo sapiens) (P14416 whole entry, looked up): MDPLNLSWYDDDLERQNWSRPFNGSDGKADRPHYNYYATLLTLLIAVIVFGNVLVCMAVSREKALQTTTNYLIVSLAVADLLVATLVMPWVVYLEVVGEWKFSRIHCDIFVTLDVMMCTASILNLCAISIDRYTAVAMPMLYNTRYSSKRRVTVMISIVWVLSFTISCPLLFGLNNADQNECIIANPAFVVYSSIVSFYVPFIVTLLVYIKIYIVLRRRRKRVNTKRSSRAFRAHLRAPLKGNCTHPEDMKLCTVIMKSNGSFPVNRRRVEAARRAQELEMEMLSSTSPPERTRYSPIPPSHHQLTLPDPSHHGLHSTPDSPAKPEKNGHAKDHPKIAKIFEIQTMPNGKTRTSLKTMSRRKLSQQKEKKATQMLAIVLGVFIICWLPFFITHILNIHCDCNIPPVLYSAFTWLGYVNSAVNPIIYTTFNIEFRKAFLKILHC
Sequence of 5-hydroxytryptamine receptor 2A (Homo sapiens) (P28223 whole entry, looked up): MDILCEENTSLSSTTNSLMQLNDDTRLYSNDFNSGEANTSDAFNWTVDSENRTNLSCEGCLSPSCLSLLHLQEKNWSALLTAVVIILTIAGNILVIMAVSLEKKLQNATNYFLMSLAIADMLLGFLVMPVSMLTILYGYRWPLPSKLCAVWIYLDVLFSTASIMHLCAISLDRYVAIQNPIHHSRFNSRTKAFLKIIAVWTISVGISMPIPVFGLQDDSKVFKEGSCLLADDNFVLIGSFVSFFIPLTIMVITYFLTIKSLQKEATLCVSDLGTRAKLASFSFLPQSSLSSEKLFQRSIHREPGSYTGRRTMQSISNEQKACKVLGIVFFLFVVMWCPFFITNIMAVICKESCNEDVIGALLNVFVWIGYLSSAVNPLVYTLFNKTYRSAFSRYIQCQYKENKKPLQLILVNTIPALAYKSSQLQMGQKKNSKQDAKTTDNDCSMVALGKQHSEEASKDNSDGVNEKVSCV
Sequence of Gonadotropin-releasing hormone receptor (Homo sapiens) (P30968 whole entry, looked up): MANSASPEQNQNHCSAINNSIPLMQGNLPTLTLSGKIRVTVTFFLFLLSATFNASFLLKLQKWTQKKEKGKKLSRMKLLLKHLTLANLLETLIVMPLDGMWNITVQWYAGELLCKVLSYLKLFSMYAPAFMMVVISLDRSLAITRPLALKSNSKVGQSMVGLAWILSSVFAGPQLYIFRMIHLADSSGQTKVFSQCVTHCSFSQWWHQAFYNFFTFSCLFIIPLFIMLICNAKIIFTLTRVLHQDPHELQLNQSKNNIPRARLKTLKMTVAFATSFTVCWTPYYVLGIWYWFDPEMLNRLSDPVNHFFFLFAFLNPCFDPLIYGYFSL

As for `O=[N+]([O-])c1ccccc1-c1ccccc1`, the Potency result in test [1], in [2], in test [3], in test [4], in test [5] and in test [6] was “inactive” throughout. The Potency entry in [7], in test [8], in test [9], in [10], in test [11] and in test [12] was “inactive” in each case. Further, the Potency entry in test [13], in test [14], in [15], in test [16], in test [17] and in test [18] was “inactive” in each case. In addition, the Potency entry in test [19] was “inactive”.

As to `C=CCN1C[C@H](C)N([C@H](c2ccc(C(=O)N(CC)CC)cc2)c2cccc(OC)c2)C[C@H]1C`, the Potency result in test [1], in test [2], in test [3], in [4], in test [5] and in [6] was “inactive” throughout. Moreover, the Potency entry in test [7], in test [8], in test [9], in [10], in test [11] and in [12] was “inactive” each time. The Potency result in test [13], in test [15], in test [16], in test [17], in [18] and in test [19] was “inactive” each time. Also, the Potency in test [20] is 2.59 µM (active).

On to `CC(COc1ccc(Oc2ccccc2)cc1)Oc1ccccn1` (configuration not stated), for which the Potency result in test [1], in test [3], in test [4], in [5], in [6] and in [7] was “inactive” throughout. For the same molecule, the Potency entry in test [8], in test [9], in test [10], in [11], in test [12] and in test [20] was “inactive” in each case. The Potency entry in [14], in [15], in test [16], in test [17], in test [18] and in test [19] was “inactive” throughout. In test [2], the Potency was 17.2 µM (active).

As for `CCC(C)C(C)(COC(N)=O)COC(N)=O` (configuration not stated), the Potency result in test [1], in test [2], in test [3], in test [4], in test [5] and in [6] was “inactive” in each case. The Potency entry in test [7], in test [8], in [9], in [10], in [11] and in [12] was “inactive” in each case. Besides, the Potency result in [13], in test [14], in test [15], in test [16], in test [17] and in test [18] was “inactive” in each case.

Consider `CCCCCCCCCCOC(=O)c1ccccc1C(=O)OCCCCCCCCCC`, for which the Potency entry in [1], in test [2], in test [3], in test [4], in test [5] and in test [6] was “inactive” in each case. For the same molecule, the Potency entry in test [7], in test [8], in test [9], in [10], in test [11] and in test [12] was “inactive” each time. Also, the Potency entry in test [13], in test [14], in test [15], in test [16], in test [17] and in [18] was “inactive” each time. The Potency result in [19] is “inactive”.

For `OCCOc1ccccc1`, the Potency result in test [1], in test [2], in test [3], in test [4], in test [5] and in test [6] was “inactive” throughout. The Potency result in test [7], in [8], in test [9], in [10], in test [11] and in [13] was “inactive” throughout. Moreover, the Potency entry in [20], in [14], in test [15], in test [16], in [17] and in test [18] was “inactive” in each case. The Potency entry in [19] is “inactive”.

In the case of `Brc1ccc(Oc2ccccc2)cc1`, the Potency result in test [1], in test [3], in test [4], in test [5], in test [6] and in test [7] was “inactive” in each case. Moreover, the Potency entry in [8], in test [9], in test [10], in test [11], in test [13] and in [20] was “inactive” throughout. Also, the Potency result in [14], in test [15], in test [16], in [17], in test [18] and in [19] was “inactive” in each case. The Potency in test [2] was 35.2 µM (active) and inactive.
